A selection: hits, their analogues and other compounds. The true share with any hit is near 1.2%.
S1P2 antag: antagonists of human S1P2 receptor; O95136; cell-based S1P2 antagonist assay, inhibition at 5 uM; inhibition, % at 5 µM; 0.21% of 97,000 active; AID 736; in the data active = inhibition above about 45%;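 note: CRE beta-lactamase reporter cells expressing human S1P2 stimulated with S1P; 0% = agonist at EC80 alone and 100% = agonist plus reference antagonist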
GALR2 antag: blocks the human galanin receptor 2; O43603; GALR2-expressing cells, antagonist mode; inhibition, % at 4 µM; 0.39% of 140,000 active; AID 828; in the data active = inhibition above about 27%;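 note: cells stimulated with galanin 1-16 at roughly its EC80; 0% = agonist challenge control and 100% = basal control without agonist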
Target sequence (O43603 whole entry, looked up): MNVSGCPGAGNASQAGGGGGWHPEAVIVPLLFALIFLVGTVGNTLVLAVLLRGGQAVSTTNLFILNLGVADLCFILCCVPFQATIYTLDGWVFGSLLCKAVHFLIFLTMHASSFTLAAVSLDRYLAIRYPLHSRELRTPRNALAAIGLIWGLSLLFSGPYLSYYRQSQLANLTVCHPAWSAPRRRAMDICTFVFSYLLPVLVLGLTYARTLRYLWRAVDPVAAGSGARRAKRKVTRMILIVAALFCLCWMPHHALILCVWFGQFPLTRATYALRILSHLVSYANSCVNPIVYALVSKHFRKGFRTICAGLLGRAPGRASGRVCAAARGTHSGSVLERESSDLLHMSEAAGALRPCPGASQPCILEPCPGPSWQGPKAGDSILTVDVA
GALR2 agonist: GALR2 (human) receptor agonism | O43603 | GALR2-expressing cells, agonist activation read-out | activation, % (test concentration not listed) | 0.48% of 140,000 active | AID 803; in the data active = activation above about 5%, passing the limit was not always enough;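 note: 0% = vehicle buffer wells and 100% = reference agonist at full effect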
S1P2 agonist: S1P2 (human) receptor agonism | activation, % at 4.5 µM | 0.46% of 97,000 active | S1P2-expressing cell line, agonist reporter read-out | O95136; in the data active = activation above about 16%;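 note: 0% = vehicle low control and 100% = maximal reference agonist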
GALR2 agon conf: GALR2 (human) agonism confirmed; GALR2-expressing cells, agonist activation; activation, % at 5.6 µM; shares compounds with GALR2 agonist; 10% of 460 active; AID 864; in the data active = activation above about 8.4%;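 note: 0% = buffer-only vehicle wells and 100% = full reference agonist response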
BLA activ ctr: beta-lactamase activation, GALR2 counterscreen | shares compounds with GALR2 agonist | 10% of 460 active | activation, % at 5.6 µM | CHO NFAT-bla reporter, beta-lactamase FRET activation;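 active = activation above the screen-wide mean activation plus 3 SD, cut at about 8% in these data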;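 note: 0% = DMSO with PBS wells and 100% = thapsigargin positive control wells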
* hit, by the source's call; x = not tested or not shown.

SMILES | S1P2 antag | GALR2 antag | GALR2 agonist | S1P2 agonist | GALR2 agon conf | BLA activ ctr
O=C(O)c1ccccc1C(=O)Nc1ccc(S(=O)(=O)NC2CCCCC2)cc1 | x | 0.1 | 14.5* | x | -0.8 | -1.9
Cc1ccccc1C(=O)Nc1nncs1 | -13.5 | -2.8 | 26.1* | -5.3 | -0.6 | -2.8
CC(C)(C)c1ccc(S(=O)(=O)Nc2cccnc2)cc1 | 23.5 | 7.6 | -1.8 | -5.9 | x | x
Cc1nc2ccccc2n1CCc1nc2c3ccccc3nc(SCC(=O)NCc3ccco3)n2n1 | 1.1 | -1.2 | 8.7* | -4.5 | -0.6 | 0.5
O=S(=O)(Nc1cc2nc3ccccc3nc2n1Cc1ccccc1)c1ccc(Cl)cc1 | x | 17.6 | 13.6* | x | 4.6 | 1.2
O=C(c1cc2c(s1)-c1ccccc1S(=O)(=O)C2)N1CCN(Cc2ccccc2)CC1 | -11.1 | -9.0 | -2.9 | -1.4 | x | x
O=C(NNC(=S)NC1CCCCC1)c1sc2ccccc2c1Cl | x | 8.5 | 0.2 | x | x | x
O=S(=O)(Nc1cccnc1)c1ccc(Cl)cc1 | 12.2 | -0.1 | 79.7* | -3.4 | -0.5 | -1.4
Cc1ccc(/C=N/NC(=O)c2ccc(C(=O)N/N=C/c3ccc(C)s3)o2)s1 | 14.1 | 6.0 | 30.2* | -7.1 | 1.6 | 14.3*
N=c1c(C(=O)NCc2ccco2)cc2c(=O)n3ccccc3nc2n1CC1CCCO1 (centres undefined) | -8.4 | 11.5 | 2.0 | -4.6 | x | x
Cn1c(=O)oc2cc(S(=O)(=O)N3CCCC(C(=O)Nc4ccccn4)C3)ccc21 (centres undefined) | -1.7 | 6.9 | 16.9* | -5.1 | -0.3 | -2.1
CC(C)(C)C(=O)NC(=S)NNC(=O)c1sc2ccccc2c1Cl | x | -5.5 | 100.8* | x | 65.5* | 107.6*
CCc1ccc(N(CC(=O)Nc2nc3ccc(C)cc3s2)S(=O)(=O)c2c(C)noc2C)cc1 | -2.8 | 10.8 | -1.0 | -2.9 | x | x
CCOC(=O)C1=CN(C)C=C(C(=O)OCC)C1c1ccsc1 | 2.7 | -1.2 | 9.8 | 12.0 | 1.6 | 5.1
COC(=O)c1cc(NC(=O)CSc2nncn2C)cc(C(=O)OC)c1 | 5.2 | -5.2 | 15.9* | -1.1 | -0.6 | -0.8
Cc1nnc(N2CCN(C)CC2)c2nn(-c3ccc(Cl)cc3)c(C)c12 | -11.5 | 8.6 | -1.5 | -4.3 | x | x
COc1ccc(C(O)(C(=O)NNc2ccc(C)cc2)c2cccs2)cc1 (centres undefined) | 6.0 | -2.5 | -1.4 | -7.3 | x | x
CCOC(=O)/C(=N/Nc1ccccc1)c1csc(Nc2ccccc2)n1 | -27.2 | -11.1 | 55.9* | -4.4 | -0.8 | -1.5
c1ccc(-c2nc(N3CCCCC3)nc3ccccc23)cc1 | -19.3 | -1.6 | 0.9 | 2.6 | x | x
O=C(Cn1c2ccccc2c(=O)c2ccccc21)Nc1cccc(F)c1 | x | 0.0 | 11.9* | x | 9.1* | 13.7*
COc1cccc2sc(Nc3nc4ccc(NC(C)=O)cc4s3)nc12 | x | 3.5 | 10.3* | x | 3.1 | 7.2
COc1cccc(/C=N/NC(=O)CCc2c(C)n[nH]c2C)c1 | 7.8 | 3.3 | 14.1* | -3.7 | -0.9 | -2.5
CCOc1cc(/C=N/NC(=O)CN2CCCCC2)ccc1OCc1cccc(Cl)c1 | x | 9.6 | -0.7 | x | x | x
Cc1cc(O)c(C2=Nc3ccccc3SC(c3ccc(Cl)cc3)C2)c(=O)o1 (centres undefined) | x | -4.5 | -0.8 | x | x | x
O=C(CSc1nc2c([nH]c3ccccc32)c(=O)n1-c1cccc(Cl)c1)N1CCOCC1 | 4.8 | 3.0 | 13.4* | 13.0 | 6.2 | 1.0
SMILES | S1P2 antag | GALR2 antag | GALR2 agonist | S1P2 agonist | GALR2 agon conf | BLA activ ctr
CCOC(=O)/C(C#N)=C/c1ccc(OC)c(OC)c1 | -39.4 | -19.6 | 16.1* | -2.1 | -1.1 | -2.5
C/C(=N\NC(=O)c1ccncc1)c1cc2ccccc2oc1=O | x | 4.9 | -0.1 | x | x | x
CCOC(=O)c1ccc(N2C(=O)c3n[nH]c(-c4ccco4)c3C2c2cccc([N+](=O)[O-])c2)cc1 (centres undefined) | x | -11.1 | -0.2 | x | x | x
CCOC(=O)/C(=C\Nc1ccccc1C(F)(F)F)Sc1ncc(C(F)(F)F)cc1Cl | -10.7 | -8.4 | 10.4 | -3.1 | -1.1 | -3.0
COc1ccc(CCNC(=O)c2cc(-c3ccc(Cl)c(Cl)c3)oc2C)cc1 | x | -2.4 | -0.3 | x | x | x
CCOC(=O)c1c(C)n(C)c2ccc(OCC(O)CN3C(=O)c4ccccc4S3(=O)=O)cc12 (centres undefined) | -30.6 | -8.2 | 9.2 | 13.1 | 0.6 | 1.0
CCCCc1ccc(NC(=O)COc2ccc(C(=O)Nc3ccccc3OC)cc2)cc1 | x | 6.4 | -1.0 | x | x | x
O=Cc1cn(-c2ccc(F)cc2)c2ccccc12 | x | 2.2 | -2.2 | x | x | x
CCOc1cc(/C=C2/C(=O)N(c3ccccc3)N=C2C)ccc1OC(=O)c1ccco1 | -10.4 | 7.1 | 136.0* | -3.3 | -1.0 | -2.9
O=C(NCC1(c2ccccc2)CCCC1)C(=O)NCC1(c2ccccc2)CCCC1 | -11.7 | 4.7 | -0.2 | 0.0 | x | x
CC1(C)CC(=O)C=C(Nc2ccc(S(N)(=O)=O)cc2)C1 | -13.4 | 7.2 | 40.9* | -11.2 | -0.8 | -2.3
OCCN1CCN(c2ncnc3c2sc2nc(N4CCOCC4)c4c(c23)CCC4)CC1 | x | -6.4 | 2.4 | x | x | x
CC1(C)CC(=O)C=C(Nc2ccc(C(=O)O)cc2)C1 | -8.7 | 7.7 | -0.1 | -2.8 | x | x
CCOC(=O)c1[nH]c(C)c(C(=O)Nc2ccc(C)c(F)c2)c1C | x | 2.7 | 43.8* | x | 0.2 | -1.6
O=[N+]([O-])c1cc2c(c(CSc3nnnn3-c3ccc(O)cc3)c1)OCOC2 | x | 4.5 | 0.3 | x | x | x
C/C(=N\NC(=O)C(C)n1nc(C)c([N+](=O)[O-])c1C)c1ccccc1O (centres undefined) | x | 9.8 | -1.7 | x | x | x
CCc1ccc(-c2cc(C(F)(F)F)n3nc(C(=O)Nc4c(C)nn(Cc5ccc(F)cc5)c4C)cc3n2)s1 | -35.3 | -14.2 | 13.1* | 7.1 | 1.9 | 1.8
O=C(Cc1ccccc1)Nc1nc2ccccc2[nH]1 | 16.1 | 9.5 | -1.2 | -3.6 | x | x
COC(=O)c1cc(C(=O)OCC(=O)NCc2ccc3c(c2)OCO3)cc([N+](=O)[O-])c1 | x | 4.1 | -1.3 | x | x | x
CN(C(=O)Nc1ccccc1)C1CCS(=O)(=O)C1 (centres undefined) | -2.0 | -6.7 | -1.0 | -4.1 | x | x
O=C(COc1ccc(Cl)cc1)NNC(=O)C(=O)N1CCCCC1 | -11.4 | 0.0 | 29.1* | -1.9 | -0.5 | -0.3
COCCn1c(N)c(C(=O)NCc2cccs2)c2nc3ccccc3nc21 | -33.2 | -3.1 | 10.9* | 14.0 | 4.5 | 10.3*
CCOc1ccc(Cn2c(C)nc([N+](=O)[O-])c2SCC(O)CCl)cc1[N+](=O)[O-] (centres undefined) | -28.8 | -12.7 | 1.4 | 3.1 | x | x
Cc1cc(Oc2cc(N)cc([N+](=O)[O-])c2)ccc1Cl | x | -5.6 | 0.8 | x | x | x
COc1ccccc1C(=O)NCCCN1CCCC1=O | 7.2 | -29.2 | -2.3 | -6.5 | x | x
CCCNC(=S)N1CCC(c2nc3cc(C)c(C)cc3[nH]2)CC1 | 12.1 | -9.9 | 32.5* | -5.5 | -0.6 | -1.5
